“And” between values parts separate entries of the source, which are not always exact repeats. Identical values can stand only once. Results filed as inconclusive are left out. The source made the active and inactive calls. Unless noted, the call rests on the fitted dose curve; in most records, active means well fitted curve in the direction sought with a large enough effect; inconclusive means small, poorly fitted or top-dose-only effect, or another doubt; inactive means no such curve, though single readings can be large; an effect the other way counts as inactive or inconclusive.
What was measured:
[1] = Cell Viability - BJ (AID 421; calls by dose curve;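 further: potency means the concentration at half of the fitted maximal effect; cells exposed to compound for 40 hours at 37 °C before readout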); conditions: BJ fibroblast viability, qHTS
Procedure, shortened: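 Luminescent ATP signal (CellTiter-Glo, 20 min at room temperature) served as the read-out of viable BJ cells after 40 hours of compound treatment. Responses were scaled between DMSO and 100 uM tamoxifen, and AC50 values were obtained by Hill modeling.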

[2] = Cell Viability - HepG2 (AID 433; calls by dose curve;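 further: potency means the concentration at half of the fitted maximal effect; potency for ATP loss meaning cytotoxicity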); conditions: qHTS
Procedure, shortened: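 HepG2 hepatocellular carcinoma cells (1500/well) were treated with compounds for 40 h at 37 °C in complete medium; intracellular ATP was read by CellTiter-Glo luminescence. Data were normalized to DMSO and 100 uM tamoxifen, and AC50 came from Hill fits.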

[3] = Cell Viability - MRC5 (AID 434; calls by dose curve;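 further: potency means the concentration at half of the fitted maximal effect; cells exposed to compound for 40 hours at 37 °C; potency reflects cytotoxicity seen as loss of intracellular ATP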); conditions: MRC5 lung fibroblast viability, qHTS
Procedure, shortened: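 Decrease in intracellular ATP, quantified by luciferase light output, reflects compound toxicity toward MRC5 cells exposed for 40 hr in complete culture medium. Concentration-response curves, scaled between DMSO and 100 uM tamoxifen, gave AC50 values.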

[4] = Cell Viability - N2a (AID 540); conditions: N2a mouse neuroblastoma cell viability; at 92.2 µM (top of the series);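 further: plate controls were DMSO alone for no effect and tamoxifen control for full effect; nearly all actives have a fitted effect of over 45% in size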
Procedure, shortened: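 CellTiter-Glo ATP luminescence, read 20 min after reagent at room temperature, reported viability following 40 h compound treatment at 37 °C. N2a mouse neuroblastoma cells seeded 1500/well; Hill equation gave AC50.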

[5] = Cell Viability - HUV-EC-C (AID 542); conditions: HUV-EC-C endothelial cell viability, qHTS; series mostly up to 92.2 µM; further: on the % scale 0 is the no-effect control and ±100 the full control effect; nearly all actives have a fitted effect of over 35% in size
Procedure, shortened: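 CellTiter-Glo luminescence measured ATP loss in HUV-EC-C cells (1000/well) after 40 hr compound exposure at 37 °C, in complete culture medium. Concentration-response data were Hill-fitted to give AC50.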

[6] = Cell Viability - SH-SY5Y (AID 544); conditions: SH-SY5Y neuroblastoma cell viability; viability change, negative = cytotoxic: at 92.2 µM (top of the series); further: nearly all actives have a fitted effect of over 55% in size
Procedure, shortened: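 Cytotoxicity measured via ATP-dependent luciferase luminescence (CellTiter-Glo) following 40 h, 37 °C exposure of 1500 SH-SY5Y cells per well. Concentration-response data were fitted with the standard Hill equation to give AC50.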

[7] = Cell Viability - Renal Proximal Tubule (AID 545); conditions: renal proximal tubule cells viability; at 91.7 µM (top of the series), primary cells of rat origin unless noted; further: nearly all actives have a fitted effect of over 40% in size
Procedure, shortened: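 Primary rat renal proximal tubule cells (1000/well) were treated with compounds for 40 hr at 37 °C in complete medium. Intracellular ATP was measured by CellTiter-Glo luminescence, and AC50 values came from Hill-equation fits of concentration-response data.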

[8] = Cellular Toxicity (caspase-3) Jurkat (AID 655); conditions: Jurkat caspase-3 activation, luminescence, DMSO = 0%, tamoxifen = 100%; at 92.2 µM (top of the series);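 further: cells exposed to compound for 16 h at 37 °C before reading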
Procedure, shortened: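 Jurkat cells (5000/well) in complete medium were treated with compounds for 16 hr at 37 °C, then Caspase-Glo 3/7 luminescence was read after 20 min at room temperature. Data normalized to DMSO (basal) and 100 uM tamoxifen (100%); AC50 from Hill fit.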

[9] = Cellular Toxicity (caspase-3) HUV-EC-C (AID 656); conditions: HUV-EC-C cells, caspase-3 activation (apoptosis), vehicle = 0, 100 µM tamoxifen = 100%; series mostly up to 92.2 µM
Procedure, shortened: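 HUV-EC-C endothelial cells, 1000/well, were pre-incubated 5 hr at 37°C, then exposed to compounds for 16 hr at 37°C. Caspase-Glo 3/7 luminescence was read after 20 min at room temperature. AC50 came from Hill fits, normalized to DMSO and 100 uM tamoxifen.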

[10] = Cellular Toxicity (caspase-3) SHSY5Y (AID 657); conditions: SH-SY5Y caspase-3 activation, DMSO zero, 10 µM staurosporine = 100%; series mostly up to 91.7 µM
Procedure, shortened: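 SH-SY5Y human neuroblastoma cells (1500/well) were treated with compounds for 16 h at 37 °C, then Caspase-Glo 3/7 luminescence was read after 1 h at room temperature. Data normalized to DMSO and 10 uM staurosporine; AC50 from Hill fits.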

[11] = Cellular Toxicity (caspase-3) BJ (AID 658); conditions: BJ fibroblasts, luminescence, normalized: DMSO 0%, staurosporine 100%; series mostly up to 91.7 µM
Procedure, shortened: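 Plated BJ cells (1000/well) rested 5 hr, received compound for 16 hr at 37 °C, then Caspase-Glo 3/7 reagent for 1 hr at room temperature before luminescence reading.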

[12] = Cellular Toxicity (caspase-3) MRC-5 (AID 659); conditions: MRC-5 cells, luminescence, normalized: DMSO 0%, 10 µM staurosporine 100%; series mostly up to 91.7 µM
Procedure, shortened: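 Apoptosis readout in MRC-5 cells: luciferase light generated after caspase 3/7 cleaves a peptide-aminoluciferin substrate, measured post 16 hr compound incubation at 37 °C.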

[13] = Cellular Toxicity (caspase-3) SK-N-SH (AID 661); conditions: SK-N-SH caspase-3 activation, qHTS, DMSO as zero, staurosporine as full; series mostly up to 91.7 µM
Procedure, shortened: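 Caspase 3/7 activation was read by luminogenic substrate cleavage after 16 hour treatment of SK-N-SH cells. Signal was scaled between DMSO and 10 uM staurosporine, and concentration-response data were fitted with the Hill equation for AC50.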

[14] = Cellular Toxicity (caspase-3) H-4-II-E (AID 663); conditions: H-4-II-E rat hepatoma, scaled: DMSO 0%, 100 µM tamoxifen 100%; series mostly up to 92.2 µM;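 further: cells exposed to compound for 16 hr before readout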
Procedure, shortened: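 Caspase 3/7 activation measured in H-4-II-E cells in complete culture medium after 16 hr treatment at 37 °C, using luciferase-coupled substrate readout; AC50 values come from Hill-equation fits of normalized concentration-response data.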

[15] = Cellular Toxicity (caspase-3) Renal Proximal Tubule (AID 667); conditions: renal proximal tubule cells; at 91.7 µM (top of the series), primary cells freshly taken from rat, solvent-only wells 0%, staurosporine 100% unless noted;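 further: cells exposed to compound for 16 hours at 37 °C before detection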
Procedure, shortened: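 Primary rat proximal tubule cells, 1000/well, 5 h plating at 37 °C, then compound 16 h at 37 °C. Caspase-Glo 3/7 reagent, 1 h RT, luminescence. Normalized to DMSO (basal) and 10 uM staurosporine (100%); Hill-fit AC50.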

[16] = qHTS Assay for Identification of Small Molecule Inducers of Hypoxia Response (AID 2120; active means well fitted curve in the direction sought with a large enough effect in the signal ratio, with a control signal flat, not every such curve was filed as active; the % refers to the signal ratio; further: 0% is about no effect); conditions: hypoxia response reporter cells, beta-lactamase ratio readout; series mostly up to 104 µM
Procedure, shortened: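 Reporter induction read as the CCF4 blue/green (460nm/530nm) emission ratio after 2.5 h dye loading at room temperature. ME-180 HRE-beta-lactamase cells received titrated compounds for 17 h at 37 degrees Celsius; AC50 values derived.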

[17] = qHTS assay for small molecule agonists of the antioxidant response element (ARE) signaling pathway measured by Nrf2-dependant transcriptional activity - cell viability counter screen (AID 720653; active means well fitted curve in the direction sought with a large enough effect in the repeat runs; an effect the other way counts as inactive or inconclusive; further: on the % scale 0 is the no-effect control and ±100 the full control effect); conditions: ARE-bla HepG2 viability, CellTiter-Glo ATP luminescence, 16 h; hits give low values
Procedure, shortened: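 ARE-bla HepG2 cells (2,000/well) rested 5 hrs at 37C/5% CO2, then exposed to compounds in DMSO for 16 hrs. Viability was read in the same wells as intracellular ATP by luminescence, 30 min at room temperature after reagent addition.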

[18] = qHTS assay for cell viability of HEK293 cells (AID 743288); conditions: ATP luminescence (CellTiter-Glo), 18 h; max response: hits give low values; further: on the % scale 0 is the no-effect control and ±100 the full control effect; nearly all actives have a fitted effect of over 50% in size
Procedure, shortened: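 After 18 h compound exposure at 37 C, parental HEK293 cells (2,000/well) are lysed with CellTiter-Glo and luminescence is read following 30 min at room temperature.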

[19] = qHTS assay for cell viability of the p53RE-bla HCT-116 cell line (AID 743292); conditions: p53RE-bla HCT-116 viability, ATP luminescence, 16 h; series mostly up to 95 µM; further: on the % scale 0 is the no-effect control and ±100 the full control effect; nearly all actives have a fitted effect of over 55% in size
Procedure, shortened: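 CellSensor p53RE-bla HCT-116 cells, 4,000/well, preincubated 5 h at 37 C, then exposed to compounds in DMSO for 16 h at 37 C. Viability read as CellTiter-Glo luminescence (intracellular ATP) after 30 min at room temperature.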

C=C(Cl)Cl
inactive: Potency [1] > 92 µM | Potency [2] > 92 µM | Potency [3] > 92 µM | activity change, negative = cytotoxicity [4] 3.46% | Potency [5] | Potency [6] | activity change, negative = cytotoxicity [7] -2.22% | caspase-3 activation [8] 0.59% | outcome [9] | outcome [10] | outcome [11] | outcome [12] | outcome [13] | outcome [14] | caspase-3 activation [15] 1.42% | outcome [16] | max response [17] -2.66% | max response [18] -0.763% | Potency [19]

COc1ccc(C=O)cc1OC
inactive: Potency [1] > 92 µM | Potency [2] > 92 µM | Potency [3] > 92 µM | activity change, negative = cytotoxicity [4] -19.3% | Potency [5] | Potency [6] | activity change, negative = cytotoxicity [7] -7.47% | caspase-3 activation [8] 1.2% | outcome [9] | outcome [10] | outcome [11] | outcome [12] | outcome [13] | outcome [14] | caspase-3 activation [15] -4.32% | outcome [16] | max response [17] -2.79% and -2.46% | max response [18] -6.04% and -11.4% | Potency [19]

Cc1cccc(C#N)c1
inactive: Potency [1] > 92 µM | Potency [2] > 92 µM | Potency [3] > 92 µM | activity change, negative = cytotoxicity [4] -2.18% | Potency [5] | Potency [6] | activity change, negative = cytotoxicity [7] -8.34% | caspase-3 activation [8] 0.831% | outcome [9] | outcome [10] | outcome [11] | outcome [12] | outcome [13] | outcome [14] | caspase-3 activation [15] 10.9% | outcome [16] | max response [17] -8.19% | max response [18] 0.442% | Potency [19]

CCOP(=S)(OCC)SCSC(C)(C)C
inactive: Potency [1] > 92 µM | Potency [2] > 92 µM | Potency [3] > 92 µM | activity change, negative = cytotoxicity [4] -4.96% | Potency [5] | Potency [6] | activity change, negative = cytotoxicity [7] 1.14% | caspase-3 activation [8] -0.764% | outcome [9] | outcome [10] | outcome [11] | outcome [12] | outcome [13] | outcome [14] | caspase-3 activation [15] -0.898% | outcome [16] | max response [17] -1.33% and 1.99% | max response [18] -9.58% and -1.13% | Potency [19]

O=NN(c1ccccc1)c1ccccc1
inactive: Potency [1] > 92 µM | Potency [2] > 92 µM | Potency [3] > 92 µM | activity change, negative = cytotoxicity [4] 2.63% | Potency [5] | Potency [6] | activity change, negative = cytotoxicity [7] -4.13% | caspase-3 activation [8] 3.48% | outcome [9] | outcome [10] | outcome [11] | outcome [12] | outcome [13] | outcome [14] | caspase-3 activation [15] 1.42% | outcome [16] | max response [17] -4.67% and 8.95% | max response [18] -0.72% and 1.61% | Potency [19]

NC(=S)Nc1ccccc1
inactive: Potency [1] > 92 µM | Potency [2] > 92 µM | Potency [3] > 92 µM | activity change, negative = cytotoxicity [4] -0.295% and -0.273% | Potency [5] | Potency [6] | activity change, negative = cytotoxicity [7] -4.19% [at 91.7 µM] and 2.38% [at 91.7 µM] | caspase-3 activation [8] 1.95% and -1.01% | outcome [9] | outcome [10] | outcome [11] | outcome [12] | outcome [13] | outcome [14] | caspase-3 activation [15] 12.5% [at 91.7 µM] and -6.92% [at 91.7 µM] | outcome [16] | max response [17] -3.66% and 8.32% and -3.85% | max response [18] -1.42% and -0.575% and -4.82% | Potency [19]

From PubChem BioAssay (NCATS)
